High-throughput results from PubChem BioAssay.
PK Bst: Pyruvate Kinase. purified pyruvate kinase, luminescence ATP production; ribose 5-phosphate activator present at AC10. Potency, µM. 1.2% of 51,000 active. AID 361, 2006; in the data active = potency below about 11 µM; inconclusive = mostly about 12 µM to 25 µM;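 the screen sought inhibitors and activators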;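 also: scaled between full activation by ribose 5 phosphate and full inhibition by luteolin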
FLuc inh: qHTS Assay for Inhibitors of Firefly Luciferase | Luciferin 4-monooxygenase (Photinus pyralis), P08659 | Potency, µM (titrated, usually from 57.1 µM), inactives show at the top dose activity change, negative = inhibition, hits mostly inhibitors | 2.2% of 72,000 active | purified firefly luciferase, luminescence, 8 min; also: % is scaled to controls: 0 for no effect and ±100 for the full control effect; nearly all actives have a fitted effect of over 40% in size
Target sequence (P08659 whole entry, looked up): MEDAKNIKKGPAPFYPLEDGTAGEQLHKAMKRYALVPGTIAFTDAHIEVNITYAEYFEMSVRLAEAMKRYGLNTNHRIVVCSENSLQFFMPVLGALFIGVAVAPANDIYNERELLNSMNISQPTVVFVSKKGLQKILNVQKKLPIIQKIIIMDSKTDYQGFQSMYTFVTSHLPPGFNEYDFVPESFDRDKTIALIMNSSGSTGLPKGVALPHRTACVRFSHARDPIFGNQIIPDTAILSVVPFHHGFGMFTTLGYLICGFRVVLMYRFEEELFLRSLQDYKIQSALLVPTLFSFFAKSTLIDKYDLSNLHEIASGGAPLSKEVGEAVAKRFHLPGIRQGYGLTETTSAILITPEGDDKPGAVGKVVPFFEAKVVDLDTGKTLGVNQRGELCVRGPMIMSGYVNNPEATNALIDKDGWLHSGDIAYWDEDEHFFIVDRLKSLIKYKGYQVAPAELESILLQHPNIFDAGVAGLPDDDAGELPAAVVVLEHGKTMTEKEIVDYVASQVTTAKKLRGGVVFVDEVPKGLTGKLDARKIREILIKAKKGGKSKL
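Titration-based qHTS; buffer 50 mM imidazole pH 7.2, 50 mM KCl, 7 mM MgCl2, 10 uM ATP, 0.01% Tween 20, 0.05% BSA; luciferase/luciferin detector mix added after compound; 8 min, ambient; luminescence.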
TSHR ag: qHTS Assay for Agonists of the Thyroid Stimulating Hormone Receptor | Thyrotropin receptor (Homo sapiens), P16473 | HEK293-CNG-TSHR cells (CNG channel as cAMP sensor), membrane potential dye, cAMP | Potency, µM (highest dose often 57.1 µM), for inactives: top-dose activation, actives largely listed as activators | 0.48% of 73,000 active | AID 926, 2007; active = well fitted activation curve with a large enough effect in the main read-out, with a control signal flat, not every such curve was filed as active; inconclusive = small, poorly fitted or top-dose-only effect, or a change in a side signal; inactive = no such curve, though single readings can be large or run the other way; % of control where 0% means no effect;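 also: the control signal comes from parental cells without the receptor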
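HEK 293 cells stably expressing TSHR and a modified CNG channel, with CNG-only parental cells as counterscreen, were preloaded 60 min at room temperature with membrane potential dye containing 100 uM RO 20-1724. Compound exposure was 30 min, and depolarization was read as fluorescence at 590 nm.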
Tau fil binding: qHTS Assay for Tau Filament Binding | Microtubule-associated protein tau (Homo sapiens), P10636 | 2% of 71,000 active | recombinant tau filaments, thioflavin S fluorescence, 15 h; filaments grown with octadecylsulfate alongside compound | Potency, µM (series often up to 57.1 µM), inactives show at the top dose activity change, negative = inhibition;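 also: % is scaled to controls: 0 for no effect and ±100 for the full control effect; actives lower thioflavin S fluorescence by blocking filaments or displacing dye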
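Assay mix: 1 uM His-tagged tau, 30 uM sodium octadecylsulfate, thioflavine S dye in HEPES/NaCl/DTT buffer. Compound is added prior to the inducer. Fluorescence after 15 h at 37 C.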
HEK293 cAMP ctrl: qHTS Assay for Agonists of the Thyroid Stimulating Hormone Receptor: Activators of Intracellular cAMP Concentrations in Parental HEK 293 | AID 938, 2007 | 2.5% of 73,000 active | Potency, µM (series often up to 57.1 µM), without a hit: at the top dose activation, most hits filed as activators | parental HEK293 CNG cAMP sensor, membrane potential fluorescence; also: % of control where 0% means no effect; nearly all actives have a fitted effect of over 55% in size
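Parental HEK 293 cells stably expressing a modified CNG channel (no TSHR) report cAMP rise as membrane depolarization. Membrane potential dye with 100 uM RO 20-1724 was loaded for 60 min at room temperature, then compound added for 30 min; fluorescence read at 590 nm.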
ERK AVP inh: qHTS Assay for Inhibitors of the ERK Signaling Pathway using a Homogeneous Screening Assay; HEK293-V1b, vasopressin-stimulated pERK AlphaScreen; 0.99% of 72,000 active; Potency, µM (series often up to 57.5 µM), without a hit: at the highest dose activity, negative = inhibition, usual class: inhibitors; also: % is scaled to controls: 0 for no effect and ±100 for the full control effect; nearly all actives have a fitted effect of over 55% in size
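V1b-HEK293 cells; cpd 30 min 37C; 25 nM vasopressin 5 min; lyse 10 min; AlphaScreen beads 5 hr RT. Normalized to DMSO basal and 25 nM vasopressin; AC50 by Hill fit.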
* = called active by the depositor; i = inactive; ? = inconclusive; / = not tested or not shown; ! = a repeat was not active; [ ] = remark or other dose. This is a sample that favours compounds with a hit; in the whole collection about 7.2% have one here. Unless noted, calls follow the shape of the dose curve; as a rule, active = well fitted curve in the direction sought with a large enough effect; inconclusive = small, poorly fitted or top-dose-only effect, or another doubt; inactive = no such curve, though single readings can be large; an effect the other way counts as inactive or inconclusive. Potency is read from the fitted curve at half-maximal effect.

SMILES	PK Bst	FLuc inh	TSHR ag	Tau fil binding	HEK293 cAMP ctrl	ERK AVP inh
C=CCSc1nc2c(c(=O)n(C)c(=O)n2C)n1CC	>57	1%	8%	1%	-4%	-16%
Cc1cccc(-n2ncc3c(NC4CCCCC4)ncnc32)c1	/	10µM*	?	53%	?	/
O=C(CN1CCN(c2ccccn2)CC1)Nc1ccc2ccccc2c1	>57	40µM*	?	2%	?	-7%
O=C1C(Cl)=C(Nc2ccc(S(=O)(=O)Nc3ccccn3)cc2)C(=O)c2ccccc21	/	2%[11.4 µM]	-2%[11.4 µM]	-12%[11.4 µM]	-3%[11.4 µM]	-26%[11.5 µM]
OCc1ccccc1OCCOc1ccc(Cl)c2cccnc12	3.5*	-10%	5%	24%	6%	?
O=c1c(-c2ccc(F)c(F)c2)nc2cncnc2n1Cc1ccc(F)cc1	/	1%[11.4 µM]	?	16µM*	-48%	?
C=Cc1c(C)/c2[n-]/c1=C\c1[n-]c(c(CC)c1C)/C=c1\[n-]c3c(c1C)C(=O)C(C(=O)[O-])C=3c1[n-]c(c(C)c1CCC(=O)[O-])\C=2.[Cu].[Na+].[Na+] (stereo not given)	/	/	/	/	/	-29%
Cc1ccc(-c2nnc3n2N=C(c2ccc(Br)cc2)CS3)cc1	/	-5%	11%	i	15%	-15%
CCOC(=O)c1c(C)[nH]c(C)c1C(=O)COc1ccc(NC(=O)c2ccco2)cc1	>57	-3%	-2%	-16%	1%	25µM*
Clc1ccc(N2CCN(Cc3c[nH]c4ncccc34)CC2)cc1	/	-3%	?	40µM*!	12%	-17%
CCCC(=O)Nc1ccc(NC(=O)c2ccccn2)cn1	/	20µM*	-3%[11.4 µM]	-4%	29%	14%
Fc1cccc(Cl)c1CSc1nnc(COc2cccc3cccnc23)o1	?	0%	?	14%	25µM*	?
Cc1ccc(N(C(=O)Cn2nnc3ccccc32)C(C(=O)NCc2ccco2)c2ccc(C)o2)cc1 (stereo not given)	>57	1%	?	-6%	?	12%
O=C(CSc1nnnn1C1CCCC1)N1CCCc2ccccc21	>57	3%	?	-3%	?	-3%
O=C(Nc1ccc2c(c1)OCO2)C1CCN(S(=O)(=O)c2cccc3cccnc23)CC1	6.7*	0%	-2%	-16%	2%	6%
Cc1ccccc1NC(=O)c1nc[nH]c1C(=O)NCc1ccccc1	>57	2%	-22%	82%	9%	25µM*
COCCNc1nc(C)nc2c1nc(-c1ccccc1)n2CC1CCN(C)CC1	/	/	0%	-3%	15%	4%
CC(C)(C)NCC(O)COc1ccccc1C(C)(C)C (stereo not given)	>57	0%	9%	-4%	14%	5%
Cn1c(=O)[nH]c(=O)c2[nH]cnc21	/	/	/	/	/	-8%
O=C(Nc1nc(=O)c2ccccc2s1)c1ccccc1	i	-20%[25.5 µM]	/	/	/	/
Cc1oc(/N=C/c2ccccc2O)c(C#N)c1C	/	-1%	-1%	-10%	-7%	12%
O=c1c(CCc2ccccc2)nc2cnc(Nc3ccccc3)nc2n1C[C@H]1CCCO1	/	-1%[11.4 µM]	2%	36%	10%	-24%
Cc1oc(/N=C/c2c(O)ccc3ccccc23)c(C#N)c1C	/	1%	?	2.5µM*	?	-4%
COc1ccc(-n2c(=O)c(C)nc3cnc(N(C)C)nc32)cc1	/	1%[11.4 µM]	/	-8%	22%	-1%
Cc1cccc(N2CCN(c3nnnn3-c3ccccc3)CC2C)c1 (stereo not given)	>57	3%	?	1%	25µM*	-14%
SMILES	PK Bst	FLuc inh	TSHR ag	Tau fil binding	HEK293 cAMP ctrl	ERK AVP inh
COC(=O)c1ccc(OCc2nc(N)nc(N3CCOCC3)n2)cc1	>57	-1%	/	5%	6%	7%
CC[N+](CC)(CC)CC[C@](O)(c1ccccc1)C1CCCCC1	/	-9%[25.5 µM]	2%[25.6 µM]	-20%[25.6 µM]	4%[25.6 µM]	12%[25.7 µM]
Cc1ccc(N=Nc2c(O)ccc3cc(S(=O)(=O)O)ccc23)cc1	/	-22%[11.4 µM]	-4%[11.4 µM]	3.2µM*	4%[11.4 µM]	4%[11.5 µM]
COc1cc(C2CC(=O)N3CN(c4ccccc4C)CSC3=C2C#N)cc(OC)c1OC (stereo not given)	>57	-17%	15%	-3%	-11%	-15%
N=C(N)SCc1nc(-c2ccc(Cl)cc2)no1	/	1%[11.4 µM]	-13%[11.4 µM]	-8%[11.4 µM]	-13%[11.4 µM]	-27%[11.5 µM]
Nc1c(S(=O)(=O)O)cc(S(=O)(=O)O)c2ccc(N=Nc3ccccc3)c(O)c12	/	-7%[11.4 µM]	2%[11.4 µM]	-1%[11.4 µM]	-8%[11.4 µM]	-17%[11.5 µM]
CCCS(=O)(=O)NCc1cn2cccc(C)c2n1	>57	0%	-5%	7%	9%	3%
COc1nc(-c2ccccc2)ccc1-c1noc(COc2ccccc2)n1	>57	0%	?	40%	32µM*	48%
CC(=O)Nc1ccc(N/C=C/C(=O)c2ccco2)cc1	i	25µM*	-10%	0%	-7%	-4%
CC(C)CC(=O)Nc1ccc(-c2cn3ccsc3n2)cc1	2.7*	3.2µM*	-12%	13µM*	-4%	-28%
CO/N=C(\C)CCN1CCc2nc(-c3ccccc3)c(-c3ccccc3)cc2C1	/	-1%[11.4 µM]	-3%[11.4 µM]	/	3%[11.4 µM]	25%[11.5 µM]
O=C(NCc1ccc(F)cc1)c1cc2ccccn2n1	/	-7%	5%	13%	13%	-6%
COc1ccc(COC(=O)N/N=C2/C[C@@H](O)[C@@H](O)[C@@H]3[C@@H]4C(=O)N([C@@H](C)c5ccccc5)C(=O)[C@H]4CC[C@H]23)cc1	/	-1%[11.4 µM]	-4%[11.4 µM]	/	2%[11.4 µM]	-16%[11.5 µM]
O=c1cc(-c2c(F)c(F)c(F)c(F)c2F)oc2c(F)c(F)c(F)c(F)c12	>11	5%	-1%[11.4 µM]	16µM*	-3%	?
CC(=O)OCC(=O)[C@@]12OC(C)(C)OC1CC1C3CC(F)C4=CC(=O)C=C[C@@]4(C)[C@@]3(F)C(O)C[C@]12C (stereo not given in full)	/	/	/	/	/	9%
